The whole screen tested about 190,000 compounds, of which about 220 (0.12%) were called active. About 2% were inconclusive and are not listed.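 Rule for the calls: active = GTP binding at least 20 percentage points away from the 100% baseline, in either direction, so actives lie on both sides; inconclusive = Compound likely fluorescent itself, or too few beads counted; inactive = the rest.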 What follows is part of a selection rich in actives, with near analogues and random picks from the rest.
Biological target: Ras-related C3 botulinum toxin substrate 1 (Homo sapiens) (UniProt P63000)
Assay: activated Rac1 mutant nucleotide binding changes – biochemical, bead-based flow cytometry, multiplex, fluorescent GTP, primary screen (AID 764)
Conditions: GST-Rac1 activated beads, at 10 µM, actives lie on both sides, 100% means binding = to untreated wells

Compound | percent activity (GTP binding)
COc1ccc(N(CC(=O)Nc2ccc(C)cc2C)S(=O)(=O)c2ccccc2[N+](=O)[O-])c(OC)c1 | 93% (inactive)
CSc1ncnc2sc(C)c(C)c12 | 93% (inactive)
Cn1c(SCC(=O)NC2CCCCC2)nnc1-c1ccc(N)cc1 | 96% (inactive)
Cc1cccc(N(C(=O)Cc2cccs2)C(C(=O)NCc2ccco2)c2ccncc2)c1 (centres undefined) | 101% (inactive)
O=C(O)CCN(Cc1ccccc1)S(=O)(=O)c1c(Cl)cccc1Cl | 95% (inactive)
CCOC(=O)c1c(C)[nH]c(C2=NNC(=NC(C)COC)SC2)c1C (centres undefined) | 97% (inactive)
O=C(CC1CCCCC1)NCc1ccco1 | 92% (inactive)
COc1ccc(S(=O)(=O)N2CCN(C(=O)c3cc(C)oc3C)CC2)cc1 | 97% (inactive)
CCc1cc2c(=O)c(-c3nc4ccccc4n3C)c(CCCC(=O)O)oc2cc1OC(=O)C(C)(C)C | 94% (inactive)
Cc1nc2cc(NCc3cccs3)ccc2n1C | 97% (inactive)
Cc1ccc(C)c(-n2cc(CN3CCN(C(=O)c4ncn[nH]4)CC3)c(-c3ccccc3)n2)c1 | 95% (inactive)
Cn1cc(CN2CCCCC2c2ccccn2)c(-c2ccc3c(c2)OCCO3)n1 (centres undefined) | 97% (inactive)
CN(C)C(=O)c1cccn(Cc2cccc(C(F)(F)F)c2)c1=O | 94% (inactive)
Cc1ccc(NC(=S)NC(=O)c2ccc(-c3ccccc3)cc2)c(C)c1 | 92% (inactive)
CCOC(=O)CNc1nc(Cl)nc(Nc2ccccc2)n1 | 96% (inactive)
CCOC(=O)CNC(=O)/C(=C\c1ccc(F)cc1)NC(=O)c1ccccc1 | 95% (inactive)
Cc1cccc(NC(=O)Nc2ccc3c(c2)OCO3)n1 | 97% (inactive)
Cn1c(N)c(C(=O)COC(=O)c2cnc(Cl)c(Cl)c2)c(=O)n(C)c1=O | 93% (inactive)
Cc1ccc(CC2CC(=O)N(c3nc(C)cc(C)n3)C2=O)cc1 (centres undefined) | 97% (inactive)
COc1cc(/C=C/C(=O)OCC(=O)NC(=O)NCc2ccccc2)ccc1OCC#N | 90% (inactive)
CCC(C)N(C(=O)COC(=O)C1C(C(=O)OC)=C(C)NC(C)=C1C(=O)OC)C1CCS(=O)(=O)C1 (centres undefined) | 95% (inactive)
NS(=O)(=O)c1ccc(NC(=O)COC(=O)CCc2c[nH]c3ccccc23)cc1 | 99% (inactive)
COc1ccc(NC(=O)/C(C#N)=C\c2cc(OC)c(OCc3ccc(C(=O)O)cc3)cc2Br)cc1 | 89% (inactive)
Cc1ccc(CSCC(N)C(=O)O)cc1 (centres undefined) | 97% (inactive)
Cc1cc(C(=O)Cn2cnc3cc([N+](=O)[O-])ccc3c2=O)c(C)n1CC1CCCO1 (centres undefined) | 90% (inactive)

Compound | percent activity (GTP binding)
CC(NC(=O)COC(=O)c1ccc(Cl)cc1O)c1ccc(F)cc1 (centres undefined) | 99% (inactive)
O=C(NC(=S)Nc1ccc(S(=O)(=O)Nc2ncccn2)cc1)c1cccc(Br)c1 | 92% (inactive)
N=C1C(c2nc3ccccc3s2)=C(O)CN1NC(=O)c1ccc([N+](=O)[O-])cc1 | 84% (inactive)
COc1ccc(OC)c(CNC(=O)c2cc(=O)[nH]c3ccc(S(=O)(=O)N4CCCC4)cc23)c1 | 95% (inactive)
CN(C)CCOc1cccc(Br)c1 | 95% (inactive)
CCOC(=O)/C(=N\Nc1ccccc1[N+](=O)[O-])c1csc(Nc2ccccc2)n1 | 91% (inactive)
CCC(C)c1ccc(NC(=S)NCc2ccccn2)cc1 (centres undefined) | 94% (inactive)
O=C(O)c1ccc(/C=N/NC(=S)NCc2ccccc2)cc1 | 94% (inactive)
CCOc1ccc(Br)cc1S(=O)(=O)N1CCC(C(=O)O)CC1 | 94% (inactive)
COc1cccc(/C=C2\SC(=N)N(c3ccc(F)cc3)C2=O)c1 | 93% (inactive)
CCCCN(C(=O)c1ccc(OC(F)(F)F)cc1)c1c(N)n(CCC)c(=O)[nH]c1=O | 96% (inactive)
O=C1CC(=O)Nc2cc(S(=O)(=O)N3CCN(c4cccc(C(F)(F)F)c4)CC3)ccc2N1 | 93% (inactive)
CN1C=CC=C/C1=C1\SC(=S)N(Cc2ccccc2)C1=O | 97% (inactive)
Cc1noc(C)c1/C=N/Nc1ccc2ccccc2n1 | 97% (inactive)
CC(=O)Nc1ccc(Sc2ccccc2C(=O)N2CCCC2)cn1 | 98% (inactive)
O=C(C1CC1)N1N=C2CCCCC2C1(O)C(F)(F)F (centres undefined) | 96% (inactive)
Cc1c(Cl)c([N+](=O)[O-])nn1CC(=O)NCC1CCCO1 (centres undefined) | 96% (inactive)
CCOc1cc(/C=N/NC(=O)c2ccc(CSc3nncn3C)cc2)ccc1OCC(=O)N1CCOCC1 | 93% (inactive)
COc1ccc(NC(=O)c2c(SC)nsc2SC)cc1 | 100% (inactive)
Cc1cc(C(=O)CC#N)c(C)n1-c1c(C)n(C)n(-c2ccccc2)c1=O | 96% (inactive)
CCN(CC)P(=O)(Nc1ccc(SC(F)F)cc1)c1ccc(N(C)C)cc1NC(=O)c1ccco1 (centres undefined) | 92% (inactive)
CCC(=O)N1c2ccccc2NC2=C(C(=O)CCC2)C1c1ccco1 (centres undefined) | 98% (inactive)
CC(C)(C)NC(=O)NC(=O)COC(=O)C1(C)CC1(Cl)Cl (centres undefined) | 97% (inactive)
CN(C)S(=O)(=O)c1ccc2oc(SCC(=O)Nc3ccccc3F)nc2c1 | 95% (inactive)
COc1cccc(OC)c1C(=O)NC(=S)Nc1ccc(N2CCOCC2)c(Cl)c1 | 95% (inactive)

Compound | percent activity (GTP binding)
O=C(CN1CCSCC1)N/N=C/c1ccc(Cl)cc1 | 95% (inactive)
COc1ccc(N2CCN(C(=O)CCSCc3ccccc3F)CC2)cc1 | 92% (inactive)
O=Cc1ccc(OCc2cn3ccccc3n2)cc1 | 97% (inactive)
O=C(CCNC(=O)Cn1ccc2ccccc2c1=O)NCCC1=CCCCC1 | 101% (inactive)
C/C=C/c1ccc(OCC(O)CN2CCCCCCC2)c(OC)c1 (centres undefined) | 96% (inactive)
COc1ccc(C2=NN(C(=O)CCC(=O)O)C(c3cccs3)C2)cc1OC (centres undefined) | 96% (inactive)
CCOc1cc(NS(=O)(=O)c2ccc(OC)cc2)c(OCC)cc1NC(C)=O | 97% (inactive)
CCOC(=O)C(=Cc1ccccc1OC)C(=O)OCC | 89% (inactive)
Cc1csc(NC(=O)Nc2ccccc2[N+](=O)[O-])n1 | 97% (inactive)
CCOc1ccc(CN2CCN(Cc3ccc(C)o3)CC2CCO)cc1 (centres undefined) | 96% (inactive)
CCN(CC)CCNC(=O)c1ccc(NC(=O)c2c(F)cccc2Cl)cc1 | 99% (inactive)
O=C(O)c1cccc(NC(=O)c2cc(-c3cccc(Cl)c3)nc3ccccc23)c1 | 93% (inactive)
Cc1cccc2c1N(CCOc1ccccc1)C(=O)C2=O | 98% (inactive)
COc1ccc(N2C(=O)CC(Nc3ccc(F)cc3)C2=O)c([N+](=O)[O-])c1 (centres undefined) | 93% (inactive)
Cn1cnnc1SCC(=O)NNC(=O)COc1ccc(Br)cc1 | 98% (inactive)
Cc1ccc(-n2cc(CN(C)Cc3nccn3C)c(-c3cccc(C)c3)n2)cc1 | 97% (inactive)
CC(C)N(Cc1nc(-c2ccc3c(c2)OCO3)no1)CC1CCC(=O)N1 (centres undefined) | 98% (inactive)
CCCCc1ccc(NC(=S)NCCCN2CCOCC2)cc1 | 94% (inactive)
Cn1cc(Cl)c(C(=O)NNC(=S)Nc2cccc(Cl)c2)n1 | 91% (inactive)
CCOc1ccc(C(CC(=O)O)n2cnnn2)cc1OC (centres undefined) | 91% (inactive)
Cn1cccc1/C=C1\SC(=O)N(CC(=O)Nc2ccc(F)cc2)C1=O | 95% (inactive)
COc1ccc(N2CCN(C(C)=C3C(=O)c4ccccc4C3=O)CC2)cc1 | 92% (inactive)
COc1cccc(CC(=O)N2CCCC(CCC(=O)N3CCN(c4ccccn4)CC3)C2)c1 (centres undefined) | 96% (inactive)
COC(=O)C1=C(C)N(C)C(=O)NC1c1ccc([N+](=O)[O-])o1 (centres undefined) | 93% (inactive)
Cc1ccc(SC(CC(=O)c2ccc(C(C)(C)C)cc2)C(=O)O)cc1 (centres undefined) | 74% (active)

Compound | percent activity (GTP binding)
CCOc1cc(NC(=S)NCCCN(C)C)c(OCC)cc1NC(=O)C1CC1 | 95% (inactive)
CN(C)S(=O)(=O)Oc1ccccc1C(=O)Nc1ccccc1Cl | 99% (inactive)
COc1ccc(/C=C/C(=O)c2cc(Br)ccc(=O)c2O)cc1 | 78% (active)
Cc1cc(C(=O)NNC(=O)c2cccc(S(=O)(=O)N3CCOCC3)c2)c2ccccc2n1 | 93% (inactive)
COc1cccc(CNC(=O)CCC2CCCN(C(=O)c3ccoc3C)C2)c1 (centres undefined) | 95% (inactive)
C/C(CC(=O)Nc1ccc(C)cc1C)=N\NC(=O)C(C)C | 98% (inactive)
CCN1CCc2nc(NC(=O)c3cc(F)c(F)cc3Cl)sc2C1 | 95% (inactive)
CCOC(=O)c1sc(/N=C/C2=C(O)CC(C)(C)CC2=O)c(C(=O)OCC)c1C | 95% (inactive)
COC(=O)CN1C(=O)N/C(=C/c2ccc(OC)c(C)c2OC)C1=O | 96% (inactive)
Cc1cc(C)c(C#N)c(N2CCC(C(N)=O)CC2)n1 | 98% (inactive)
CC(CC(=O)C1C(C)C=CCC1(C)C)NNC(N)=O (centres undefined) | 95% (inactive)
COc1ccc(-c2nc(N)sc2C2(O)C(=O)Nc3c(Br)cc(F)cc32)cc1OC (centres undefined) | 95% (inactive)
O=C1N/C(=C/c2cccs2)C(=O)N1Cc1ccc(F)cc1 | 97% (inactive)
Cn1c(CCC(=O)OCC(=O)NCc2ccccc2Cl)nc(=O)c2ccccc21 | 95% (inactive)
CC1(C)OC(=O)C(=CSc2ccc(C(C)(C)C)cc2)C(=O)O1 | 96% (inactive)
COc1cccc(Cn2cnc3c([N+](=O)[O-])c(C)c(C)cc32)c1 | 96% (inactive)
CCNC(=O)c1ccc(OCC(=O)Nc2ccc(F)cc2)c(OC)c1 | 94% (inactive)
Cc1[nH]c2ccccc2c1/C=C(/C#N)C(=O)NC(C)C | 95% (inactive)
C/C(N)=C(/C#N)C(=O)COC(=O)C1CCN(C(=O)c2ccc(Cl)cc2)CC1 | 97% (inactive)
Cc1ccc(SC(C)C(=O)NCc2ccc(F)cc2)cc1 (centres undefined) | 94% (inactive)
OCCC1CN(Cc2cccc(OC3CCCC3)c2)CCN1Cc1ccsc1 (centres undefined) | 95% (inactive)
Cc1ncc([N+](=O)[O-])n1CCOC(=O)c1ccc(Br)cc1 | 91% (inactive)
C=CCN(CC=C)S(=O)(=O)c1ccc(C(=O)Nc2sc3c(c2C(N)=O)CCCCC3)cc1 | 100% (inactive)
CCc1cccc(OC2OC(CO)C(O)C(O)C2NC(C)=O)c1 (centres undefined) | 97% (inactive)

From PubChem BioAssay AID764 (NMMLSC, 2007)
